Measurements from PubChem BioAssay AID488969 (Vanderbilt High Throughput Screening Facility, 2010).
Whole data set: some 110,000 compounds, median “z-score” near -0.1, cut for the highest 2% near 2. This is one part of a sample in which the highest values are shown more often than they occur. Active and inactive are the calls of the source.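 How the source made its calls: active means z-score in the third read window above 3 or below -3; inactive means the rest.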

Each compound was assayed against Metabotropic glutamate receptor 8 (Rattus norvegicus) (UniProt P70579) (assay: mGluR8 Gi/Go-coupled signaling modulation – cell-based, rat, thallium flux, HTS, primary screen (AID 488969)). Settings: HEK293 rat mGluR8, GIRK (G protein-gated inwardly rectifying potassium channel) thallium flux, FluoZin2; at 10 µM; stronger effect = higher value; submaximal glutamate (EC20) added with thallium.
Metabotropic glutamate receptor 8 (Rattus norvegicus), sequence (P70579 whole entry, looked up): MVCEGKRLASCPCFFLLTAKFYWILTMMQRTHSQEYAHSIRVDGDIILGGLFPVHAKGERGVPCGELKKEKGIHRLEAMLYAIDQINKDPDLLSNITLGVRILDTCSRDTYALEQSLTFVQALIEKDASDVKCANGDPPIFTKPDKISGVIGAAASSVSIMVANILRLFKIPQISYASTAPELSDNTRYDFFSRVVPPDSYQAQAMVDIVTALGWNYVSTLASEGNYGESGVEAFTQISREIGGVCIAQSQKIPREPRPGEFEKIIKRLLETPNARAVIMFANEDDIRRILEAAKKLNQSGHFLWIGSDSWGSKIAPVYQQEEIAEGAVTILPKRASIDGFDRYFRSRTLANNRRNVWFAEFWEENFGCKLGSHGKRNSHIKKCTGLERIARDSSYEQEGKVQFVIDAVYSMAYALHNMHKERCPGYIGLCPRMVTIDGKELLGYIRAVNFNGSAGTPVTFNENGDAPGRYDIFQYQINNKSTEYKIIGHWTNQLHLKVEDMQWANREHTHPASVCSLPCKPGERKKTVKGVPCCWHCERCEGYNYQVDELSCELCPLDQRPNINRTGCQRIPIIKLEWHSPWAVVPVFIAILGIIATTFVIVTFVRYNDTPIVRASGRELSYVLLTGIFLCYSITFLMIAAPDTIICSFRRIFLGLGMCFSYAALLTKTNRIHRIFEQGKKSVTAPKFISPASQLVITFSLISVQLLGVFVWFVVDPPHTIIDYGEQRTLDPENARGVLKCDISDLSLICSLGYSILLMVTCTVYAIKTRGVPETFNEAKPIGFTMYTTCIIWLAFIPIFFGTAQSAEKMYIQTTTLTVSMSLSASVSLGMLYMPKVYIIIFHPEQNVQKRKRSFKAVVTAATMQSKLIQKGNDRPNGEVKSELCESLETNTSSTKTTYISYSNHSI

Point of comparison: `CCN(CC)S(=O)(=O)c1ccc(N2CCOCC2)c(NS(=O)(=O)c2ccc(C)cc2)c1`, z-score -0.152. Against it:
- COc1ccc(N(C(=O)c2cnsn2)C(C(=O)NC2CCCCC2)c2ccncc2)cc1 (configuration not stated) — higher, 0.0313
- O=C(NC(=S)NCCN1CCOCC1)c1ccccc1Br — higher, 0.00751
- Cc1cc(Cl)ccc1NC(=S)NCC(C)C — higher, -0.0377
- O=C(NC(=S)NCCN1CCOCC1)c1ccc(Cl)cc1Cl — higher, 0.241
- CCC(=O)Nc1cccc(NC(=S)NC(=O)c2ccc(Cl)cc2Cl)c1 — higher, 0.0528
- CC(C)CC(NC(=O)c1ccc(Cl)cc1Cl)C(=O)O (configuration not stated) — lower, -0.413
- CCCCNC(=O)c1ccccc1Cl — higher, -0.135
- O=C(NC(=S)NCC1CCCO1)c1ccc(Cl)cc1Cl (configuration not stated) — lower, -0.218
- CCCCNC(=O)c1ccccc1C(=O)NCCCC — higher, 0.0704
- Cc1cc(N2C(=O)CC(Cc3ccccc3)C2=O)no1 (configuration not stated) — higher, -0.0586
- CCOc1ccc(N(CC)S(=O)(=O)c2ccc3c(c2)n(C)c(=O)c(=O)n3C)cc1 — lower, -0.239
- Clc1ccc(Cn2ncc3c(N4CCCCC4)ncnc32)cc1 — lower, -0.535
- O=C(O)c1cc([N+](=O)[O-])ccc1N1CCCCC1 — higher, -0.123
- CCN(CC)S(=O)(=O)c1ccc(N2CCOCC2)c(NC(=O)Cc2ccc(Cl)cc2)c1 — higher, 0.141
- O=C(NCCc1ccncc1)Nc1ccccc1 — higher, 0.141
- O=C(O)c1c(F)c(F)cc2ccccc12 — higher, 0.365
- CNc1oc(-c2ccco2)nc1C#N — higher, 0.498
- Cc1cc(Cl)c(S(=O)(=O)N2CCCCCC2)cc1OCC(N)=O — higher, 1.66
- CCNC(=S)NNC(=O)c1ccccc1Cl — lower, -0.211
- O=C(NC(=S)NCCN1CCOCC1)c1ccccc1Cl — lower, -0.177
- Cc1cc(/C=C(\C#N)C(=O)Nc2ccccc2)c(C)n1-c1ccc2c(c1)OCO2 — lower, -0.335
- CCN(CC)C(=O)Oc1ccc2cc(Br)ccc2c1 — higher, 0.935
- CC(C)(C)C1CCC(OCC(O)CN2CCN(Cc3ccccc3)CC2)CC1 (configuration not stated) — higher, -0.106
- CC(C)(C)C1CCC(OCC(O)CN2CCN(c3ccccc3)CC2)CC1 (configuration not stated) — lower, -0.235
- CC(=O)/C(=N\Nc1ccccc1)Sc1nnc(-c2ccccc2)n1-c1ccccc1 — lower, -0.24
- COc1ccccc1-n1nnnc1SCC(=O)NC1CCCC1 — lower, -0.293
- Cc1cnc(NC(=O)CSc2ncn(-c3ccccc3)n2)s1 — higher, -0.143
- Cc1ccccc1OCC(=O)N/N=C/c1cccn1C — higher, 2.42
- Cc1cccc(C)c1OCC(=O)N/N=C/c1cccn1C — lower, -0.372
- Cc1ccc(OCC(=O)N/N=C/c2cccn2C)cc1 — higher, 1.01
- CCCS(=O)(=O)N1CCCC(C(=O)NCCCN(C)c2ccccc2)C1 (configuration not stated) — higher, 0.0444
- NS(=O)(=O)c1ccc(NC(=S)N2CCN(S(=O)(=O)c3ccc(F)cc3)CC2)cc1 — higher, 0.195
- O=S(=O)(c1ccc(Cl)cc1)N1CCN(C(=S)Nc2ccc(F)c(Cl)c2)CC1 — higher, 0.862
- COc1ccccc1-n1c(CCn2nc(C)c(Br)c2C)n[nH]c1=S — lower, -0.472
- CC1(C)CC(=O)C(N=Nc2ccc(Cl)cc2)=C(O)C1 — lower, -0.154
- CC(C)c1ccc(OCC(=O)N(c2ccccn2)C2CCCCC2)cc1 — lower, -0.397
- O=C(CSc1nncs1)NCc1ccc2c(c1)OCO2 — lower, -0.652
- COc1cccc(-n2c(SCC(=O)N3CCCC3)nc3c([nH]c4ccccc43)c2=O)c1 — lower, -0.189
- Cc1nnc2c3ccccc3c(-c3cccc4ccccc34)nn12 — lower, -1.04
- CC1CCCC(C)N1C(=O)CSc1nnc(COc2ccccc2)n1-c1ccccc1 (configuration not stated) — lower, -0.853
- CC(C)(C)Nc1nc(N2CCCC2)nc(N2CCCC2)n1 — higher, -0.14
- OCCNc1nc(N2CCCC2)nc(N2CCCC2)n1 — lower, -0.968
- CC(C)(CO)Nc1nc(N2CCCC2)nc(N2CCCC2)n1 — higher, 2.09
- CC1CCCN(CC(O)COc2ccc(Cl)cc2)C1 (configuration not stated) — higher, 0.149
- O=C(CSc1nccc2ccccc12)N1CCN(c2ccccn2)CC1 — lower, -1.6
- Cc1ccc(NC(=O)COC(=O)CNC(=O)c2cccc([N+](=O)[O-])c2)cc1S(=O)(=O)N1CCCCCC1 — higher, 0.745
- Cc1ccc(OCC(=O)Nc2cccc(S(=O)(=O)N3CCCCC3)c2)c([N+](=O)[O-])n1 — higher, 0.216
- O=C(COc1cccnc1[N+](=O)[O-])Nc1cccc(S(=O)(=O)N2CCCCC2)c1 — lower, -0.289
- Cc1ccc(OCC(=O)Nc2cc(S(=O)(=O)N3CCCCC3)ccc2C)c([N+](=O)[O-])n1 — lower, -0.377
- CCC(c1nnc(SCC(=O)Nc2nnc(-c3ccccc3)o2)o1)N(C)C (configuration not stated) — higher, -0.0751
- Oc1cccc(/C=N/Nc2cc(N3CCOCC3)nc(N3CCOCC3)n2)c1 — lower, -0.242
- O=C(NC1CCc2ccccc21)C1CCN(S(=O)(=O)c2ccc(Cl)cc2)CC1 (configuration not stated) — higher, 2.31
- O=C(NC1CCCc2ccccc21)C1CCN(S(=O)(=O)c2ccccc2F)CC1 (configuration not stated) — lower, -0.424
- O=C(NC1CCc2ccccc21)C1CCN(S(=O)(=O)c2ccc(-n3cnnn3)cc2)CC1 (configuration not stated) — higher, 0.204
- O=C(/C=C/c1ccc(F)cc1)N1CCCN(C(=O)/C=C/c2ccc(F)cc2)CC1 — lower, -0.668
- CCCn1c(SCC(=O)N2N=C3/C(=C/c4ccc(OC)cc4)CCCC3C2c2ccc(OC)cc2)n[nH]c1=O (configuration not stated) — higher, -0.0176
- O=C(CSCc1ccc(F)cc1)Nc1ccccc1 — higher, 0.0848
- CC(C)CC(=O)NS(=O)(=O)c1ccc(N)cc1 — higher, 0.0965
- COc1cccc(/C=C/C(=O)Oc2ccc(C(=O)c3ccc(F)cc3)cc2)c1 — lower, -2.23
- CCCCNC(=O)C1CCCNC1=O (configuration not stated) — higher, 0.0768
- CN(C)CCNC(=O)C1CCCNC1=O (configuration not stated) — higher, 0.0264
- Cc1ccc(S(=O)(=O)NCCNC(=O)C2CCCNC2=O)cc1 (configuration not stated) — higher, 2.41

`CCCCNC(=S)NC(=O)c1ccccc1Br` was tested, and the z-score was 6.17 (active).
With `CC(C)CNC(=S)NC(=O)c1ccc(Cl)cc1Cl` the z-score was 13.8 (active).
In the case of `CCCCNC(=S)NC(=O)c1ccc(Cl)cc1Cl`, the z-score is reported as 3.01 (active).
In the case of `CC(C)NC(=S)NC(=O)c1ccc(Cl)cc1Cl`, the z-score is reported as 13.8 (active).
`CC(C)CNC(=S)NC(=O)c1ccccc1Cl` was tested, and the z-score was 8.99 (active).
`CC1CCN(CC(O)COC2CCC(C(C)(C)C)CC2)CC1` (configuration not stated) was tested, and the z-score was 4.18 (active).
`O=S(=O)(c1ccccc1)N1CCN(C(=S)Nc2ccc(F)cc2)CC1` was tested, and the z-score was 3.37 (active).
`Cc1ccc(OCC(=O)Nc2ccc(C)c(S(=O)(=O)N3CCCCC3)c2)c([N+](=O)[O-])n1` was tested, and the z-score was 6.89 (active).
`Cc1ccc(NC(=O)COc2cccnc2[N+](=O)[O-])cc1S(=O)(=O)N1CCCCC1` was tested, and the z-score was 4.45 (active).
